Assay [1] in a line: qHTS assay to identify small molecule agonists of the TGF-beta/Smad signaling pathway - cell viability counter screen (AID 1346829). Further: top concentration of the series differs between compounds; nearly all actives have a fitted effect of over 45% in size. The procedure, abridged: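 Tox21 qHTS format: SBE-bla HEK 293T cells treated with DMSO-dissolved compounds for 5 hr; CellTiter-Glo luminescence after 30 min at room temperature.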
(qHTS replaces the single test concentration by a dilution series.)

Assay [2] in a line: qHTS assay to identify small molecule agonists of the TGF-beta/Smad signaling pathway (AID 1346859; active means well fitted activation curve with a large enough effect in the signal ratio in the repeat runs, not every such curve was filed as active; the % refers to the signal ratio; further: series mostly up to about 77 µM). In outline:
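Dual-wavelength fluorescence (460/530 nm emission) quantified beta-lactamase expression under the Smad binding element in HEK 293T cells following 5 hr compound treatment at 37 C.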

Assay [3] concerns the target Thyrotropin-releasing hormone receptor (Homo sapiens) (UniProt P34981). In words: qHTS assay to identify small molecule antagonists of the thyrotropin-releasing hormone receptor (TRHR) signaling pathway (AID 1346877; active means well fitted inhibition curve with a large enough effect in the repeat runs, not every such curve was filed as active; further: series mostly up to about 51 µM). In outline:
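Cells (TRHR-HEK293) are plated and kept 18 h at 37 °C/5% CO2. A calcium-sensitive dye is added for 2 h, compound follows for 5 min at room temperature, and TRH is then given at 1 nM final.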

The target is the same in assay [4]. As to the kind of experiment: qHTS assay to identify small molecule agonists of the thyrotropin-releasing hormone receptor (TRHR) signaling pathway (AID 1346891; calls by dose curve;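 further: HEK293 cells expressing TRHR with calcium dye readout; series mostly up to about 58 µM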). The procedure, abridged:
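Kinetic fluorescence (3 min, 1 s intervals) reported intracellular calcium after compound transfer onto TRHR-Hek293 cells pre-loaded with dye for 2 h at 37 °C.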

Assay [5] can be described thus: Human pregnane X receptor (PXR) small molecule agonists, qHTS cell viability counter screen (AID 1346977). Further: nearly all actives have a fitted effect of over 50% in size. The procedure, abridged:
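HepG2 cells stably carrying the PXR-Luc reporter are cultured with 5% charcoal-stripped FBS and treated with compounds for 24hr. CellTiter-Fluor is added at 23hr and fluorescence is read after 1hr.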

Assay [6] is described as follows: Caspase-3/7 induction in HepG2 cells by small molecules, qHTS assay (AID 1346978). Further: nearly all actives have a fitted effect of over 15% in size. In outline:
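Wild-type HepG2 cells, 2,000/well, settled 5 hr at 37 C and 5% CO2, then compound-treated for 17 hr; caspase-3/7 activity read by luminescent Caspase-Glo 3/7 after 30 min at room temperature.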

Assay [7] can be described thus: Caspase-3/7 induction in CHO-K1 cells by small molecules, qHTS cell viability counter screen (AID 1346979). Further: nearly all actives have a fitted effect of over 35% in size. The procedure, abridged: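 Seeding: 1,500 CHO-K1 cells/well. Rest: 5hr, 37C. Treatment: compounds in DMSO, 16hr. Read: CellTiter-Fluor, 1hr, fluorescence.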
Assay [8] in a line: Caspase-3/7 induction in CHO-K1 cells by small molecules, qHTS assay (AID 1346980). Further: nearly all actives have a fitted effect of over 15% in size. In outline: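 Wild-type CHO-K1 cells exposed to compounds for 17hr at 37 C, 5% CO2. Caspase-3/7 activity then measured by Caspase-Glo 3/7 luminescence after 30min at room temperature.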
A short description of assay [9]: Caspase-3/7 induction in HepG2 cells by small molecules, qHTS cell viability counter screen (AID 1346981). Further: series mostly up to about 92 µM; nearly all actives have a fitted effect of over 30% in size. In outline: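 Steps: seed 2,000 HepG2 cells per well; incubate 5 hr at 37 C; pin-add compounds in DMSO; incubate 16 hr; add CellTiter-Fluor; after 1 hr at 37 C and 5% CO2, read fluorescence.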
Assay [10] deals with Nuclear receptor subfamily 1 group I member 2 (Homo sapiens) (UniProt O75469). In words: Human pregnane X receptor (PXR) small molecule agonists, qHTS assay (AID 1346982). Further: nearly all actives have a fitted effect of over 35% in size. In outline:
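Agonist mode qHTS: PXR-Luc HepG2 cells plated 5 hr before DMSO-dissolved compounds were pinned in, cultured 24 hr at 37 C, 5% CO2; ONE-Glo luminescence readout.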

Assay [11] concerns the target Cytochrome P450 2C9 (Homo sapiens) (UniProt P11712). As to the kind of experiment: Cytochrome P450 Family 2 Subfamily C Member 9 (CYP2C9) small molecule antagonists: luciferase reporter qHTS assay (AID 1671198). Further: series mostly up to about 120 µM; nearly all actives have a fitted effect of over 50% in size. In outline:
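P450-Glo proluciferin substrate with CYP2C9 enzyme; 10 min RT preincubation, then NADPH regeneration 1 h at 37C; luciferin detection reagent 20 min RT, luminescence in relative luminescence units.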
Background: In a reporter assay the amount or activity of a reporter protein is the signal.

The target of assay [12] is Voltage-gated inwardly rectifying potassium channel KCNH2 (Homo sapiens) (UniProt Q12809). In words: Human Ether-a-go-go-Related Gene (hERG) channel small molecule antagonists: fluorescence cell-based qHTS assay (AID 1671200).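 Further: hERG-expressing U2OS cells given a thallium stimulus after FluxOR II dye loading; series mostly up to about 77 µM; nearly all actives have a fitted effect of over 50% in size.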 In outline:
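First, 1000 cells per well are seeded and cultured overnight at 37 C. Next, FluxOR II dye is loaded for 1 h at room temperature, protected from light. After 10 more minutes, stimulus is added and fluorescence is read.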
(In general: hERG is a cardiac potassium channel; its block is linked to QT prolongation.)

Assay [13] addresses Cytochrome P450 3A4 (Homo sapiens) (UniProt P08684). As to the kind of experiment: Cytochrome P450 Family 3 Subfamily A Member 4 (CYP3A4) small molecule antagonists: luciferase reporter qHTS assay (AID 1671201). Further: series mostly up to about 120 µM; nearly all actives have a fitted effect of over 50% in size. The procedure, abridged:
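Enzyme and proluciferin substrate are mixed with test chemicals for 10 min, then NADPH regeneration system drives turnover for 1 h at room temperature. A detection reagent halts the reaction; luminescence after 20 min gives relative activity.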

The target in assay [14] is Cytochrome P450 2C19 (Homo sapiens) (UniProt P33261). In words: Cytochrome P450 Family 2 Subfamily C Member 19 (CYP2C19) small molecule antagonists: luciferase reporter qHTS assay (AID 1671197). Further: nearly all actives have a fitted effect of over 65% in size. Further: potency means the concentration at half of the fitted maximal effect. The procedure, abridged: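 Relative luminescence units recorded 20 min after the detection reagent stopped a 1 h, 37C CYP2C19 reaction on proluciferin substrate, which was started by NADPH regeneration following 10 min room-temperature compound preincubation; ketoconazole positive control.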

The target in assay [15] is Cytochrome P450 2D6 (Homo sapiens) (UniProt P10635). In words: Cytochrome P450 Family 2 Subfamily D Member 6 (CYP2D6) small molecule antagonists: luciferase reporter qHTS assay (AID 1671196). The procedure, abridged: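 P450-Glo format: CYP2D6 converts a proluciferin substrate to luciferin in an NADPH-driven reaction lasting 1 h at room temperature. Light output, proportional to CYP2D6 activity, reflects interference by test chemicals.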

Assay [16] has as its target Cytochrome P450 1A2 (Homo sapiens) (UniProt P05177). In words: Cytochrome P450 Family 1 Subfamily A Member 2 (CYP1A2) small molecule antagonists: luciferase reporter qHTS assay (AID 1671199). In outline: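 Inhibition of CYP1A2 conversion of proluciferin to luciferin, detected by luminescence. Reaction run 1 h at room temperature with NADPH regeneration after brief compound preincubation.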

Assay [17] has as its target Nuclear receptor subfamily 1 group I member 2 (Rattus norvegicus) (UniProt Q9R1A7). In words: Rat pregnane X receptor (rPXR) activation by small molecules, qHTS assay (AID 1346983). Further: nearly all actives have a fitted effect of over 20% in size. To be noted: rPXR luciferase reporter cells, One-Glo luminescence, 24 h; active compounds read high. The procedure, abridged: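 Cell-based rPXR activation assay: rPXR cells, 2,000 per well, rested 5hr at 37 C, then exposed to compounds in DMSO for 24 hr at 37 C. Luciferase activity read by One-Glo luminescence after 30 min at room temperature.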

Assay [18] concerns the target Nuclear receptor subfamily 1 group I member 2 (Homo sapiens) (UniProt O75469). In words: CYP3A4 induction through human pregnane X receptor (PXR) by small molecules, qHTS assay (AID 1346984). Further: nearly all actives have a fitted effect of over 40% in size. In outline:
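Steps: seed DPX-2 cells, 5 hr at 37C; pin-transfer compounds; 24 hr at 37C; add Luciferin-IPA (3uM final), 3 hr at 37C; add One-Glo, 30 min RT; read luminescence.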

For assay [19] the target is unchanged. In words: Human pregnane X receptor (PXR) activation by small molecules, qHTS assay (AID 1346985). Further: nearly all actives have a fitted effect of over 40% in size. In outline:
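DPX-2 cells (HepG2 co-transfected with a PXR response element and a CYP3A4-promoter luciferase construct) were seeded at 2,000 per well, rested 5 hr at 37C, then exposed to DMSO-dissolved compounds for 24 hr. Activation was read as luciferase luminescence.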

Values without a mark were called inactive. Results filed as inconclusive are left out. Activity calls are given as the source filed them. Unless noted, the call rests on the fitted dose curve; in most records, active means well fitted curve in the direction sought with a large enough effect in the repeat runs; inconclusive means weak or mixed curves; inactive means no such curve, though single readings can be large; an effect the other way counts as inactive or inconclusive.
On the % scale 0 is the no-effect control and ±100 the full control effect.

Sequence of Cytochrome P450 1A2 (Homo sapiens) (P05177 whole entry, looked up): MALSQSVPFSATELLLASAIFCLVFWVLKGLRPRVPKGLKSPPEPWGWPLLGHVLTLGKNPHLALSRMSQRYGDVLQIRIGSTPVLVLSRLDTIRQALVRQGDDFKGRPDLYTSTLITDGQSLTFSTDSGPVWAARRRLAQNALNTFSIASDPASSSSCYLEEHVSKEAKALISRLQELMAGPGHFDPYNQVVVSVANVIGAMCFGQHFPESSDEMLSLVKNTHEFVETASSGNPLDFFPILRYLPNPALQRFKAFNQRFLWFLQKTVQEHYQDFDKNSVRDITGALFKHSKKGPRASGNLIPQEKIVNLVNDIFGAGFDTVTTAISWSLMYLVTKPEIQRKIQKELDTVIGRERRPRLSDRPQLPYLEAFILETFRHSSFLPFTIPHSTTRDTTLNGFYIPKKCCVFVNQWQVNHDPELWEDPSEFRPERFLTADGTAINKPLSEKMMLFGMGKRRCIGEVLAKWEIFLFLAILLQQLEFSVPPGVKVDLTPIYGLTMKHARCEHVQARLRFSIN
Sequence of Cytochrome P450 2C9 (Homo sapiens) (P11712 whole entry, looked up): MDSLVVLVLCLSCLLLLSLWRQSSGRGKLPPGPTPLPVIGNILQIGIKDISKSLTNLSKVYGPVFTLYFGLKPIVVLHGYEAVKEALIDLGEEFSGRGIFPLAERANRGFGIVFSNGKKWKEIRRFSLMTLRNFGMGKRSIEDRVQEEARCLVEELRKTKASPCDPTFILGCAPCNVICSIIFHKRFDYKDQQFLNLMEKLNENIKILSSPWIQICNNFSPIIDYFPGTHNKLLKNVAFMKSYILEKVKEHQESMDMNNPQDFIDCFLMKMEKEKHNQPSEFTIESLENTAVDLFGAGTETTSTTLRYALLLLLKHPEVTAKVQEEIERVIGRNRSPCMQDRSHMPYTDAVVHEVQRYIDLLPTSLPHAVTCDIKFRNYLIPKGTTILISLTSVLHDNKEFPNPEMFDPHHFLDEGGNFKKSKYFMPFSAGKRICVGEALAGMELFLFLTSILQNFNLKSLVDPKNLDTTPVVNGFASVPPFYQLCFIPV
Sequence of Cytochrome P450 2C19 (Homo sapiens) (P33261 whole entry, looked up): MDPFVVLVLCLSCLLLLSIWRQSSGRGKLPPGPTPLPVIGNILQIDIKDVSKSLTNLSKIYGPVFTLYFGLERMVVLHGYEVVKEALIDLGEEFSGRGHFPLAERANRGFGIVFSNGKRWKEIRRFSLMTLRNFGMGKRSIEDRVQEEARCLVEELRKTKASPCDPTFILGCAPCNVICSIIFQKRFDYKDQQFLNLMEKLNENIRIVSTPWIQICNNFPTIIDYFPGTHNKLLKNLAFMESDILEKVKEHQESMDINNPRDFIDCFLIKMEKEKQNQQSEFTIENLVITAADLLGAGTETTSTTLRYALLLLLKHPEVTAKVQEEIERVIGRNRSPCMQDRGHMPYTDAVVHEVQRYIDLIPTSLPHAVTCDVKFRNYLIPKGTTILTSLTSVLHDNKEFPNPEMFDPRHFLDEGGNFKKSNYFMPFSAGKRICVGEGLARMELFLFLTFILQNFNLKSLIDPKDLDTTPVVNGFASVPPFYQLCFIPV
Sequence of Thyrotropin-releasing hormone receptor (Homo sapiens) (P34981 whole entry, looked up): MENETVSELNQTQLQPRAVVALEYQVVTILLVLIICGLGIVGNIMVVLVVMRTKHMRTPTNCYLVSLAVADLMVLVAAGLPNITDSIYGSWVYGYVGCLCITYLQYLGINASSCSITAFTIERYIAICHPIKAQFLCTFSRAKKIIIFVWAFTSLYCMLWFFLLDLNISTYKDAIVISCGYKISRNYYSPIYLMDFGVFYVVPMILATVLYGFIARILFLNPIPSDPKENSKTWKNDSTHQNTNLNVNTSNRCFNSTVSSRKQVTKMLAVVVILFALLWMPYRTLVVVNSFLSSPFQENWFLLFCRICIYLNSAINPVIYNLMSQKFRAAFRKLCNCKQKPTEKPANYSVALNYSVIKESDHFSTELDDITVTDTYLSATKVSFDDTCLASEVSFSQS
Sequence of Cytochrome P450 3A4 (Homo sapiens) (P08684 whole entry, looked up): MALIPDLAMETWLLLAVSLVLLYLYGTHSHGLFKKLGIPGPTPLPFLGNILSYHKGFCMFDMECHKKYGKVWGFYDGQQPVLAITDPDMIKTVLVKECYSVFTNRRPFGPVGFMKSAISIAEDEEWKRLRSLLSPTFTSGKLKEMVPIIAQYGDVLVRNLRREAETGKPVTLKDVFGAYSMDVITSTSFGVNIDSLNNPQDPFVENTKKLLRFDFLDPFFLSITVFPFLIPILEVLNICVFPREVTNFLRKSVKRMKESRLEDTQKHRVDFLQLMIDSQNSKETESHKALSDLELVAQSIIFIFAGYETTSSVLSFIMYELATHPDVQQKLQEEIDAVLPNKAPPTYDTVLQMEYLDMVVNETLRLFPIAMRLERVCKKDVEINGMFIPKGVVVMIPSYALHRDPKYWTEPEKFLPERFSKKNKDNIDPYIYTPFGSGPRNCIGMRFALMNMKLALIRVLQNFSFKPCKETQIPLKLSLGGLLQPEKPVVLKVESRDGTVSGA
Sequence of Nuclear receptor subfamily 1 group I member 2 (Homo sapiens) (O75469 whole entry, looked up): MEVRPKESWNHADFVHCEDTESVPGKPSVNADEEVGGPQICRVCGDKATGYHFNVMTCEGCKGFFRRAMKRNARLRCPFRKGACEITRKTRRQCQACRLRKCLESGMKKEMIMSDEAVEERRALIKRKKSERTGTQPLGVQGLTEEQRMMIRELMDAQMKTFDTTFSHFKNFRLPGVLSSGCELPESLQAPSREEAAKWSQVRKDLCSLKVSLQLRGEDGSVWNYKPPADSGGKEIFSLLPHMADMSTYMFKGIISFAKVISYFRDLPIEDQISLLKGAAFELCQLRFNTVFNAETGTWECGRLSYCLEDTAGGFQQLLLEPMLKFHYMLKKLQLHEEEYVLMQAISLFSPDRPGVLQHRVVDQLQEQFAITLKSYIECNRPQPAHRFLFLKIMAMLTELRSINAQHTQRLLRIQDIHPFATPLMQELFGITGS
Sequence of Voltage-gated inwardly rectifying potassium channel KCNH2 (Homo sapiens) (Q12809 whole entry, looked up): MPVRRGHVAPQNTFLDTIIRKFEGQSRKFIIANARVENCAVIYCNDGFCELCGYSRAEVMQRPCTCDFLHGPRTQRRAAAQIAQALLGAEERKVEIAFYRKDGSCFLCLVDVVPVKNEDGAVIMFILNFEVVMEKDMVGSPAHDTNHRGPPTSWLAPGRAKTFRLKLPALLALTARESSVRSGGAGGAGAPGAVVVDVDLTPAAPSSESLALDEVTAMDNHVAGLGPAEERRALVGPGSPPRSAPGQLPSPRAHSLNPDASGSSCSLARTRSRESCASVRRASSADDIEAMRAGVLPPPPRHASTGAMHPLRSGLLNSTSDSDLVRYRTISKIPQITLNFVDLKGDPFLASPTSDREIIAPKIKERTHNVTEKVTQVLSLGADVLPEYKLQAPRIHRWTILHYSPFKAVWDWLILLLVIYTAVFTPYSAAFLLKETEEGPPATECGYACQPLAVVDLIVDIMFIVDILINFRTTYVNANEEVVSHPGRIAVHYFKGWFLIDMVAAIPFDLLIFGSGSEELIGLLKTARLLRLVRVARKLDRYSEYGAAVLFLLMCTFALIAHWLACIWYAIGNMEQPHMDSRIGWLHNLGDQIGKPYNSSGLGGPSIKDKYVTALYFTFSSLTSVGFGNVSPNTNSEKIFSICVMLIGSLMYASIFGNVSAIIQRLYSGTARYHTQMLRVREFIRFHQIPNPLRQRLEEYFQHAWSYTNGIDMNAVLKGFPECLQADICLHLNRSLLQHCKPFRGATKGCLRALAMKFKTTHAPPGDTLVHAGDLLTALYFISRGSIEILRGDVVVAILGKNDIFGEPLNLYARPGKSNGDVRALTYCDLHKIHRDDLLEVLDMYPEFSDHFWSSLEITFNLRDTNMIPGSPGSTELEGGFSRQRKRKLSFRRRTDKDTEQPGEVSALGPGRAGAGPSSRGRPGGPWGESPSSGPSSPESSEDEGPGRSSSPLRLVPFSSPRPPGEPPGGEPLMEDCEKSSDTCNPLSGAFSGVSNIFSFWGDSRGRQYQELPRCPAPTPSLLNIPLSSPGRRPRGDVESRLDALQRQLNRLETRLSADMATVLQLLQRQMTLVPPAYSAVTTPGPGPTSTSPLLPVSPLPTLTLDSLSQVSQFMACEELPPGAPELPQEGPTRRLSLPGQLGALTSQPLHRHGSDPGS
Sequence of Cytochrome P450 2D6 (Homo sapiens) (P10635 whole entry, looked up): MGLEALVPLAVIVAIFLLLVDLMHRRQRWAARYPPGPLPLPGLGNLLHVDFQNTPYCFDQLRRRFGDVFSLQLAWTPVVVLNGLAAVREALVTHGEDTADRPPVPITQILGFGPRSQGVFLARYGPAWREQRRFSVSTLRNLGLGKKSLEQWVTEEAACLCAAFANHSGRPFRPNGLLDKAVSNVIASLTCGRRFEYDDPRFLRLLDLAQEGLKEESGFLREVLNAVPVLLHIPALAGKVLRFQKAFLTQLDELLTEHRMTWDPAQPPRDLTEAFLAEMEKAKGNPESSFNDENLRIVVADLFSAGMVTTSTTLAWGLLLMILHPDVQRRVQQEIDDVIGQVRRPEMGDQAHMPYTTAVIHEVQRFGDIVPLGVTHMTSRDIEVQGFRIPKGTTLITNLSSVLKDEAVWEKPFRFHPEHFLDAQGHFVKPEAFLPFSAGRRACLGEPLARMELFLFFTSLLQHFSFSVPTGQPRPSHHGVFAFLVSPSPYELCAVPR
Sequence of Nuclear receptor subfamily 1 group I member 2 (Rattus norvegicus) (Q9R1A7 whole entry, looked up): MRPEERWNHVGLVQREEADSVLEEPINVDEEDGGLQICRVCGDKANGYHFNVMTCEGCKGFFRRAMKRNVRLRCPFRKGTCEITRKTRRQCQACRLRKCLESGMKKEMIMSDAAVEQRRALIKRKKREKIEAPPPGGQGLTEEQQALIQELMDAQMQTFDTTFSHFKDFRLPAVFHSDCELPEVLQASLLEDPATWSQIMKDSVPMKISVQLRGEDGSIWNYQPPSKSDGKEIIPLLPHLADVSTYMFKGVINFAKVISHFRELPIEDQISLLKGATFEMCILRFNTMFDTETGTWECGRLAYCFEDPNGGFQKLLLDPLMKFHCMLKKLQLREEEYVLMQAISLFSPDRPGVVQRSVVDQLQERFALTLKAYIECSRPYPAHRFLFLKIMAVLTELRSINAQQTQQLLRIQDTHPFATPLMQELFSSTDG

With `COC(=O)c1cccc(Cl)c1`, the result in assay [1], in [2], in assay [3], in [4], in assay [5] and in assay [6] was inactive. Also, the compound was called inactive in [8] and in [9]. In addition, the Potency entry in assay [7], in [10], in [11], in assay [12] and in [13] was “inactive” each time.

For the compound `O=C(Cl)c1ccccc1[N+](=O)[O-]`, the compound was called inactive in [1], in [2], in assay [3], in assay [4], in assay [6] and in assay [9]. Further, the Potency result in [7], in [10], in assay [11], in assay [12] and in assay [13] was “inactive” in each case. Further, in [14], the Potency is 72.7 µM (active).

On to `CN(C)C(C)(C)CO`, for which the compound was classed as inactive in [1], in [2], in [3], in assay [4], in assay [6] and in assay [8]. Further, in [9], the compound was classed as inactive. Moreover, the Potency entry in assay [10], in assay [15], in assay [14], in assay [11], in assay [16] and in assay [12] was “inactive” throughout. The Potency entry in [13] was “inactive”.

Turning to `O=C(O)CCCCCC(=O)O`, the outcome in assay [1], in assay [2], in assay [3], in [4], in assay [6] and in assay [8] was inactive. Besides, the outcome in [9] was inactive. Moreover, the Potency result in [7], in [10], in assay [11], in assay [16], in assay [12] and in assay [13] was “inactive” each time.

`CC(C)Nc1ccccc1`: the result in assay [1], in [2], in assay [3], in assay [4], in assay [6] and in assay [8] was inactive. Besides, the compound was classed as inactive in [9]. Moreover, the Potency result in [7], in assay [10], in assay [15], in [14], in assay [11] and in [13] was “inactive” each time.

On to `Cc1c(NC(=O)c2cccnc2)c(=O)n(-c2ccccc2)n1C`, for which the call in [1], in assay [2], in assay [3], in assay [5], in [6] and in assay [8] was inactive. For the same compound, the call in [9] was inactive. Besides, the Potency result in [7], in assay [10], in assay [18], in assay [19], in assay [11] and in assay [16] was “inactive” throughout. For the same compound, the Potency entry in assay [12] and in [13] was “inactive” throughout. For the same compound, in [17], the max activation was -1.68%.

For `CC(=O)c1cc(C)oc1C`, the compound was called inactive in [1], in assay [2], in [3], in [4], in assay [6] and in assay [9]. Moreover, the Potency entry in assay [7], in assay [10], in assay [11], in assay [16], in assay [12] and in assay [13] was “inactive” throughout. Moreover, the Potency in assay [14] was 32.9 µM (active).

In the case of `O=C(O)CNC(=O)CNC(=O)CNC(=O)CSC(=O)c1ccccc1`, the compound was called inactive in [1], in assay [2], in assay [3], in [4], in assay [5] and in assay [6]. Moreover, the outcome in [8] and in [9] was inactive. Further, the Potency entry in [10], in assay [15], in assay [11], in [16] and in assay [13] was “inactive” in each case.

As for `CC(=O)OCC(=O)Nc1cc(C#N)cc(NC(=O)COC(C)=O)c1Cl`, the result in assay [1], in [2], in [3], in [5], in assay [6] and in assay [8] was inactive. For the same compound, the result in [9] was inactive. Also, the Potency result in [7], in assay [10], in assay [15], in [14], in assay [11] and in [16] was “inactive” in each case. Further, the Potency result in assay [12] and in assay [13] was “inactive” throughout.
